Reference: the supplement of paper PMC12636033
± gives the standard deviation of the averaged measurements. Whole data set: some 33,000 sequences, median “E-score (rank enrichment, -0.5 to 0.5)” near -0.0028, cut for the highest 2% near 0.23. The list comes from a sample in which the highest values are over-represented; it also holds similar and randomly drawn sequences.

tested on: 2Sb-muMax20 (muMax20 with two 1,3-bis(methyl)benzene Cys staples, A13C/A17C and Q88C/A92C, C-terminal Lys); experiment: PBM 8-mer E-score (E-score (rank enrichment, -0.5 to 0.5)); higher = stronger preferential binding
Procedure: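 Protein binding microarray (universal PBM chip covering all 10-mers in fixed probe flanks) with chemically synthesized human Max(13-93) bHLH-LZ analogs (not full-length Max) bearing noncanonical residues (hArg, Tha, Aib, Nle at 65) and aromatic Cys staples. Read-out per 8-mer (and its reverse complement): E-score (rank-based enrichment, -0.5 to 0.5) and Z-score of median probe intensity.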

Sequence	PBM 8-mer E-score
AGGCAGGC	-0.109 ± 0.057
CGTATTTA	0.2434 ± 0.0022
ACTGAAAA	0.0674 ± 0.026
ATACGTAC	0.16 ± 0.0041
AAATATAC	0.138 ± 0.019
TTAAAGAA	0.125 ± 0.032
AGTTATCC	0.119 ± 0.035
ACGTCAAA	0.148 ± 0.052
ACAGAAAA	0.083 ± 0.044
CACATTAC	0.235 ± 0.017
ACTGCGCC	-0.18 ± 0.0093
CACGAATA	0.0625 ± 0.022
CATGCAAG	0.0851 ± 0.0044
AATCACAC	0.131 ± 0.016
ATAACGTA	0.16 ± 0.052
ATATTTTA	0.238 ± 0.0056
ACATATAT	0.255 ± 0.024
CACAAGTC	-0.0773 ± 0.025
ACCCCTCG	0.0393 ± 0.084
CAATTCCG	-0.0516 ± 0.045
AAACGACT	0.24 ± 0.023
GTGGGATA	0.274 ± 0.071
AACCCATG	0.106 ± 0.067
CATAGCTA	0.17 ± 0.065
ACGCCCCA	0.287 ± 0.062

Sequence	PBM 8-mer E-score
AAAAGCTC	-0.0474 ± 0.048
CACGTGAC	0.386 ± 0.011
ATCCCCAT	0.118 ± 0.011
ATCTGTCG	0.089 ± 0.014
AGAGTGAC	-0.11 ± 0.0053
CCCTTGAG	0.00432 ± 0.0094
ACTATAGG	-0.00711 ± 0.032
CAGCCATC	0.0539 ± 0.04
CTATCCTC	-0.015 ± 0.015
CAATAGGG	0.0594 ± 0.051
AAATTGGG	0.211 ± 0.011
CGCATGCC	0.141 ± 0.064
ACAAATGT	0.148 ± 0.026
ACGCAGCA	-0.0676 ± 0.011
GTTCAGGA	-0.184 ± 0.021
CGACGGAA	-0.109 ± 0.041
ACTTGTTA	0.173 ± 0.0031
ATCATAAG	0.217 ± 0.062
CTTACGCC	0.0349 ± 0.067
ACTACTAG	0.241 ± 0.027
CGTAGGAC	-0.224 ± 0.05
ACTCCGAC	-0.182 ± 0.046
AGTTATAA	0.141 ± 0.061
CATAGACA	0.0657 ± 0.028
AACAAATA	0.269 ± 0.024

Sequence	PBM 8-mer E-score
ATCACGCA	-0.037 ± 0.094
AATGTAAA	0.211 ± 0.015
CCTGTATA	0.109 ± 0.011
AACAAGAT	0.136 ± 0.05
AGTGGGGG	0.085 ± 0.077
CGGAATGA	-0.065 ± 0.018
TAATATGA	0.168 ± 0.022
GCAAATCA	-0.0255 ± 0.056
AGTATTTA	0.195 ± 0.012
CATAAAAG	0.00379 ± 0.14
ATAGTAAT	0.0828 ± 0.014
TACGAAGA	0.16 ± 0.034
GAAGGCGC	-0.0372 ± 0.063
AACGATTG	-0.048 ± 0.0011
GGGGCTAA	0.0894 ± 0.033
CTACTAAC	0.271 ± 0.02
AGTGGGAA	0.105 ± 0.12
TCCCTGCA	0.0481 ± 0.0088
CATAACCA	0.16 ± 0.018
GATAGCTA	0.0488 ± 0.04
GTCTTCAC	-0.127 ± 0.079
TGTATACA	0.259 ± 0.05
AACGTGCG	0.152 ± 0.016
ACCCACGA	0.0473 ± 0.015
ACCCATCA	0.114 ± 0.044

Sequence	PBM 8-mer E-score
CACACGTG	0.338 ± 0.022
AGTAAGTC	0.1006 ± 0.00054
TCACACCA	0.0297 ± 0.027
GGAATTCC	-0.26 ± 0.055
ACGATAGC	0.0621 ± 0.019
TAGAACGA	0.0786 ± 0.036
GAAGTGCA	0.122 ± 0.077
GAGTGCCA	-0.0641 ± 0.028
CCCTCCGC	-0.0855 ± 0.048
AACATATT	0.2329 ± 0.0015
CACATACG	0.0173 ± 0.041
TAATGCTA	0.231 ± 0.044
TATAAATA	0.133 ± 0.019
AATAGAGC	0.0926 ± 0.04
CGCCCCAG	0.0881 ± 0.046
CACTAGGC	-0.0625 ± 0.012
AGTGGGTG	0.259 ± 0.0086
GATGGCAA	0.242 ± 0.012
CTATGGTC	-0.0714 ± 0.011
GAGCAATC	-0.0835 ± 0.0098
GCCACAAA	0.0853 ± 0.099
AAGTTGAA	0.0152 ± 0.0042
AATCACTC	-0.0758 ± 0.076
ATACATTC	0.32 ± 0.023
GCCCCCCC	-0.18 ± 0.13

Sequence	PBM 8-mer E-score
ACGCATAA	0.17 ± 0.01
CGGCGGGA	-0.205 ± 0.01
ACCCAAAG	0.0519 ± 0.028
ATTCTTCA	0.00503 ± 0.029
AAAATGCC	0.00067 ± 0.042
AAGGTTCC	-0.178 ± 0.069
CGAATGTC	-0.0317 ± 0.0078
CAATTGCA	0.241 ± 0.03
GTGTAGTA	0.125 ± 0.052
ACGCCACA	0.113 ± 0.019
GTGCAATA	0.118 ± 0.07
GGATGGCC	-0.241 ± 0.023
GTCGTTAA	-0.133 ± 0.028
ACCGTAGC	-0.0428 ± 0.011
ATTAATTC	0.105 ± 0.042
AGCAGACA	-0.0463 ± 0.0083
CCAACGAC	-0.133 ± 0.023
AGTCTACA	-0.0861 ± 0.047
GGCCGCAC	-0.0381 ± 0.06
AAAAATTA	0.0513 ± 0.022
GTCGCGGA	-0.206 ± 0.07
AAAACTAA	0.132 ± 0.019
CTTCTCTC	-0.021 ± 0.036
ACAACAAC	0.0959 ± 0.0063
ACCCGCCC	0.274 ± 0.11

Sequence	PBM 8-mer E-score
ACATAATA	0.302 ± 0.0096
ATATCGAA	0.0967 ± 0.018
CTATAGCC	0.0346 ± 0.087
ATCGCGAA	0.0277 ± 0.02
ATAAGGTA	0.132 ± 0.044
ATTTTAAA	0.126 ± 0.03
AGATTTTG	0.0113 ± 0.012
CCCGCGAG	0.015 ± 0.026
ATCGGCTG	-0.182 ± 0.06
CACAATAA	0.0489 ± 0.053
GCGCGCGC	0.3223 ± 0.00078
ACATGCAG	0.037 ± 0.07
ACAGTCAC	0.0067 ± 0.018
ACCATAAG	0.0575 ± 0.0016
TCCCCACA	0.261 ± 0.055
GATCATAA	0.278 ± 0.0031
ATAAATTA	0.307 ± 0.014
AGTATTAA	0.206 ± 0.061
GTTTACGA	0.233 ± 0.0029
GGGGGATA	0.0584 ± 0.079
GTTTCTTA	0.0179 ± 0.046
CATCAATA	0.0338 ± 0.066
ATCGCTAC	-0.0426 ± 0.015
AATAAATT	0.271 ± 0.019
CAATAAAA	0.284 ± 0.016

Sequence	PBM 8-mer E-score
TATAACCA	0.125 ± 0.024
TAAGTGCA	0.243 ± 0.008
ATCAATTG	0.257 ± 0.0066
CATCCCCA	0.141 ± 0.047
AGGGGCTA	0.198 ± 0.055
ATGGGGTA	0.249 ± 0.034
ATCGGTGG	-0.0489 ± 0.0043
CATCGTAC	-0.0597 ± 0.0024
ATCTTAAC	0.0878 ± 0.048
CCTTATTC	-0.00564 ± 0.062
AGGCGGGG	0.259 ± 0.092
ACAAACTA	0.152 ± 0.048
GACCCCAC	0.0665 ± 0.09
CACGGCAC	-0.198 ± 0.045
AACCACGT	0.304 ± 0.0045
ATCTTGTA	-0.0155 ± 0.031
ATATAACG	0.288 ± 0.0086
CCAGGGGG	-0.31 ± 0.076
CAGTTTGA	-0.0513 ± 0.03
ATATTAAT	0.302 ± 0.02
CCATCATA	0.155 ± 0.017
ATCTACTC	-0.0796 ± 0.04
